# Article PMC12529666, “Dysregulation of AGO2-miRNA dynamics underlies the AGO2-associated Lessel–Kreienkamp syndrome”
# Where a chain is given by its changes, count along the chain named.
# B1: GCGCCTCA (ssRNA)
# RNA 1: GAGUUCUACAGUCCGACGAUCCCAACGCGCCUCACACCUGGAAUUCUCGGGUGCCAA
# RNA 2: UGGAGUGUGACAAUGGUGUUUG
# DNA 1: GATCGTCGGACTGTAGAACTC
# DNA 2: TTGGCACCCGAGAATTCCA
# modifications: constant regions annealed to DNA blockers; guide miR-122 5' phosphate
# B2: GTGCTTCG (ssRNA)
# RNA 1: B1 RNA 1 with C28U, C31U, A34G
# RNA 2: UGGAGUGUGACAAUGGUGUUUG
# DNA 1: GATCGTCGGACTGTAGAACTC
# DNA 2: TTGGCACCCGAGAATTCCA
# modifications: constant regions annealed to DNA blockers; guide miR-122 5' phosphate
# B3: ACACCTTA (ssRNA)
# RNA 1: B1 RNA 1 with G27A, G29A, C33U
# RNA 2: UGGAGUGUGACAAUGGUGUUUG
# DNA 1: GATCGTCGGACTGTAGAACTC
# DNA 2: TTGGCACCCGAGAATTCCA
# modifications: constant regions annealed to DNA blockers; guide miR-122 5' phosphate
# B4: ATACTCCA (ssRNA)
# RNA 1: B1 RNA 1 with G27A, C28U, G29A, C31U, U32C
# RNA 2: UGGAGUGUGACAAUGGUGUUUG
# DNA 1: GATCGTCGGACTGTAGAACTC
# DNA 2: TTGGCACCCGAGAATTCCA
# modifications: constant regions annealed to DNA blockers; guide miR-122 5' phosphate
# B5: ACACTCTG (ssRNA)
# RNA 1: B1 RNA 1 with G27A, G29A, C31U, U32C, C33U, A34G
# RNA 2: UGGAGUGUGACAAUGGUGUUUG
# DNA 1: GATCGTCGGACTGTAGAACTC
# DNA 2: TTGGCACCCGAGAATTCCA
# modifications: constant regions annealed to DNA blockers; guide miR-122 5' phosphate
# B6: ACGTTCCA (ssRNA)
# RNA 1: B1 RNA 1 with G27A, C30U, C31U, U32C
# RNA 2: UGGAGUGUGACAAUGGUGUUUG
# DNA 1: GATCGTCGGACTGTAGAACTC
# DNA 2: TTGGCACCCGAGAATTCCA
# modifications: constant regions annealed to DNA blockers; guide miR-122 5' phosphate
# B7: GCACCCCG (ssRNA)
# RNA 1: B1 RNA 1 with G29A, U32C, A34G
# RNA 2: UGGAGUGUGACAAUGGUGUUUG
# DNA 1: GATCGTCGGACTGTAGAACTC
# DNA 2: TTGGCACCCGAGAATTCCA
# modifications: constant regions annealed to DNA blockers; guide miR-122 5' phosphate
# B8: GCGCCCCG (ssRNA)
# RNA 1: B1 RNA 1 with U32C, A34G
# RNA 2: UGGAGUGUGACAAUGGUGUUUG
# DNA 1: GATCGTCGGACTGTAGAACTC
# DNA 2: TTGGCACCCGAGAATTCCA
# modifications: constant regions annealed to DNA blockers; guide miR-122 5' phosphate
# B9: ACACCCCG (ssRNA)
# RNA 1: B1 RNA 1 with G27A, G29A, U32C, A34G
# RNA 2: UGGAGUGUGACAAUGGUGUUUG
# DNA 1: GATCGTCGGACTGTAGAACTC
# DNA 2: TTGGCACCCGAGAATTCCA
# modifications: constant regions annealed to DNA blockers; guide miR-122 5' phosphate
# B10: ATGTCTTA (ssRNA)
# RNA 1: B1 RNA 1 with G27A, C28U, C30U, C33U
# RNA 2: UGGAGUGUGACAAUGGUGUUUG
# DNA 1: GATCGTCGGACTGTAGAACTC
# DNA 2: TTGGCACCCGAGAATTCCA
# modifications: constant regions annealed to DNA blockers; guide miR-122 5' phosphate
# B11: GTGTCTCA (ssRNA)
# RNA 1: B1 RNA 1 with C28U, C30U
# RNA 2: UGGAGUGUGACAAUGGUGUUUG
# DNA 1: GATCGTCGGACTGTAGAACTC
# DNA 2: TTGGCACCCGAGAATTCCA
# modifications: constant regions annealed to DNA blockers; guide miR-122 5' phosphate
# B12: GTGCCTCA (ssRNA)
# RNA 1: B1 RNA 1 with C28U
# RNA 2: UGGAGUGUGACAAUGGUGUUUG
# DNA 1: GATCGTCGGACTGTAGAACTC
# DNA 2: TTGGCACCCGAGAATTCCA
# modifications: constant regions annealed to DNA blockers; guide miR-122 5' phosphate
# B13: ACATTTTA (ssRNA)
# RNA 1: B1 RNA 1 with G27A, G29A, C30U, C31U, C33U
# RNA 2: UGGAGUGUGACAAUGGUGUUUG
# DNA 1: GATCGTCGGACTGTAGAACTC
# DNA 2: TTGGCACCCGAGAATTCCA
# modifications: constant regions annealed to DNA blockers; guide miR-122 5' phosphate
# B14: ACGCTCTG (ssRNA)
# RNA 1: B1 RNA 1 with G27A, C31U, U32C, C33U, A34G
# RNA 2: UGGAGUGUGACAAUGGUGUUUG
# DNA 1: GATCGTCGGACTGTAGAACTC
# DNA 2: TTGGCACCCGAGAATTCCA
# modifications: constant regions annealed to DNA blockers; guide miR-122 5' phosphate
# B15: ATGTTTTA (ssRNA)
# RNA 1: B1 RNA 1 with G27A, C28U, C30U, C31U, C33U
# RNA 2: UGGAGUGUGACAAUGGUGUUUG
# DNA 1: GATCGTCGGACTGTAGAACTC
# DNA 2: TTGGCACCCGAGAATTCCA
# modifications: constant regions annealed to DNA blockers; guide miR-122 5' phosphate
# B16: GCGCTCCG (ssRNA)
# RNA 1: B1 RNA 1 with C31U, U32C, A34G
# RNA 2: UGGAGUGUGACAAUGGUGUUUG
# DNA 1: GATCGTCGGACTGTAGAACTC
# DNA 2: TTGGCACCCGAGAATTCCA
# modifications: constant regions annealed to DNA blockers; guide miR-122 5' phosphate
# B17: GTGCCTTA (ssRNA)
# RNA 1: B1 RNA 1 with C28U, C33U
# RNA 2: UGGAGUGUGACAAUGGUGUUUG
# DNA 1: GATCGTCGGACTGTAGAACTC
# DNA 2: TTGGCACCCGAGAATTCCA
# modifications: constant regions annealed to DNA blockers; guide miR-122 5' phosphate
# B18: GTGCCCCA (ssRNA)
# RNA 1: B1 RNA 1 with C28U, U32C
# RNA 2: UGGAGUGUGACAAUGGUGUUUG
# DNA 1: GATCGTCGGACTGTAGAACTC
# DNA 2: TTGGCACCCGAGAATTCCA
# modifications: constant regions annealed to DNA blockers; guide miR-122 5' phosphate
# B19: GTGCTCTG (ssRNA)
# RNA 1: B1 RNA 1 with C28U, C31U, U32C, C33U, A34G
# RNA 2: UGGAGUGUGACAAUGGUGUUUG
# DNA 1: GATCGTCGGACTGTAGAACTC
# DNA 2: TTGGCACCCGAGAATTCCA
# modifications: constant regions annealed to DNA blockers; guide miR-122 5' phosphate
# Target: AGO2 WT (phosphosite mutant background) (Homo sapiens, UniProt Q9UKV8 1-859, S387D;S824A;S828D;S831D;S834A)
# Sequence (Q9UKV8 whole entry S387D/S824A/S828D/S831D/S834A): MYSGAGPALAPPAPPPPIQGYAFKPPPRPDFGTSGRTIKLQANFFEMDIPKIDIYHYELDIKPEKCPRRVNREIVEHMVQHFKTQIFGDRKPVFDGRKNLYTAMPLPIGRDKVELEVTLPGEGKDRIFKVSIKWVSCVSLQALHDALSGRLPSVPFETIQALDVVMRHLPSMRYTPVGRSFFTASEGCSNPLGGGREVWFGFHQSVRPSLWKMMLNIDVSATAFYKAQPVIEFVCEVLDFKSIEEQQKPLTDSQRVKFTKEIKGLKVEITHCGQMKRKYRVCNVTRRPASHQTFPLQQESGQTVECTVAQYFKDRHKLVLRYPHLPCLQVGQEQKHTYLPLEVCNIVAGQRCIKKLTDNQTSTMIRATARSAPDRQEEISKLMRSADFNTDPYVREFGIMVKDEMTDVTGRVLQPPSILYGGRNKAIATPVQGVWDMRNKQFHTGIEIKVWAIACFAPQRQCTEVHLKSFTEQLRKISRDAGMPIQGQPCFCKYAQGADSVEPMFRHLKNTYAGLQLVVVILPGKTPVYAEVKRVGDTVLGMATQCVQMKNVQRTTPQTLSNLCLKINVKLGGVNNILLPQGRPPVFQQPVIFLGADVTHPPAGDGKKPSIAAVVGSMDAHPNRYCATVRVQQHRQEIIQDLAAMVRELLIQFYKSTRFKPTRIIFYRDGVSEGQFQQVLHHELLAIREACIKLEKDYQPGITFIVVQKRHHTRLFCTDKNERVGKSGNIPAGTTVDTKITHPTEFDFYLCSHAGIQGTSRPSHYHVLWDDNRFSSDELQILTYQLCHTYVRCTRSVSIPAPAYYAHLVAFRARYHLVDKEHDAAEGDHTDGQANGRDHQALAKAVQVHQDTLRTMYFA
# Assay: RNA Bind-n-Seq (nitrocellulose filter binding and sequencing); miR-122 guide loaded in AGO2; 60 min incubation; 30 mM Tris pH 8.0, 100 mM potassium acetate, 2 mM magnesium acetate, 0.5 mM TCEP, 0.005% NP-40, 0.01 mg/ml yeast tRNA; 3 nM AGO2-miR-122, 100 nM RNA library; 60; high values mean tight binding
# Conditions: protein: recombinant; tags: His6 (N-terminal, pFastBac HTA)
# In short: (§1)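 His-tagged AGO2 was expressed in Sf9 insect cells by baculovirus, loaded with a synthetic guide RNA, and purified by Ni-NTA and a biotinylated capture oligo. Bound RNA was extracted, reverse-transcribed, barcode-amplified and Illumina-sequenced. Fold enrichment is each sequence's read fraction divided by its input-library read fraction.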
row,Binder,binding signal
1,B1,0.131 fold enrichment over input
2,B2,0.127 fold enrichment over input
3,B3,0.164 fold enrichment over input
4,B4,1.32 fold enrichment over input
5,B5,0.933 fold enrichment over input
6,B6,0.137 fold enrichment over input
7,B7,0.129 fold enrichment over input
8,B8,0.12 fold enrichment over input
9,B9,0.152 fold enrichment over input
10,B10,0.142 fold enrichment over input
11,B11,0.126 fold enrichment over input
12,B12,0.122 fold enrichment over input
13,B13,0.122 fold enrichment over input
14,B14,0.132 fold enrichment over input
15,B15,0.12 fold enrichment over input
16,B16,1.39 fold enrichment over input
17,B17,0.126 fold enrichment over input
18,B18,0.123 fold enrichment over input
19,B19,0.123 fold enrichment over input

# Target: AGO2 L192P (Homo sapiens, UniProt Q9UKV8 1-859, L192P;S387D;S824A;S828D;S831D;S834A)
# Sequence (Q9UKV8 whole entry L192P/S387D/S824A/S828D/S831D/S834A): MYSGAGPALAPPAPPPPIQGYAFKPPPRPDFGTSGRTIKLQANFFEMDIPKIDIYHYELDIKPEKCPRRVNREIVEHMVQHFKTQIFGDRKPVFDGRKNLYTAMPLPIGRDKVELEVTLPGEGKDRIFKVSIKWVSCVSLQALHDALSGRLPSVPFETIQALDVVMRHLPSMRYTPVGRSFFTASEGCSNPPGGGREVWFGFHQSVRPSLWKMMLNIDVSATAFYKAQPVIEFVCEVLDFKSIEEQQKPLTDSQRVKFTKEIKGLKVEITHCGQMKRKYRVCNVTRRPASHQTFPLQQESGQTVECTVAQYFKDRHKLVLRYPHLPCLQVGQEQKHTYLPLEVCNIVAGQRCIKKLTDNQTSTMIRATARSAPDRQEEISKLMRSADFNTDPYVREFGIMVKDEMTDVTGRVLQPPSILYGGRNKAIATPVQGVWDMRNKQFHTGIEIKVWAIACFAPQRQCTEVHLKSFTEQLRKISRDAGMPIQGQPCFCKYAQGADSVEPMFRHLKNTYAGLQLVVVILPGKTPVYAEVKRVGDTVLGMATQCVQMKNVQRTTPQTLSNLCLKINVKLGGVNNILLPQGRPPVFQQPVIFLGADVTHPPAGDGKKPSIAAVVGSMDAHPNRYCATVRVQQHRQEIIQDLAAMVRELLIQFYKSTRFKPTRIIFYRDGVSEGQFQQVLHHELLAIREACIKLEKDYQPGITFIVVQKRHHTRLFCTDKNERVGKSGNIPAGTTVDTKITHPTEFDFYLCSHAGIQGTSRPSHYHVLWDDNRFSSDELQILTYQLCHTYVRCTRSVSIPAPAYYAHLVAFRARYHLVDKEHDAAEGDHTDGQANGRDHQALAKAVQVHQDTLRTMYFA
# Assay: as above
# Conditions: protein: recombinant; tags: His6 (N-terminal, pFastBac HTA)
# In short: as §1
row,Binder,binding signal
1,B1,0.523 fold enrichment over input
2,B2,0.455 fold enrichment over input
3,B3,0.755 fold enrichment over input
4,B4,4.64 fold enrichment over input
5,B5,0.807 fold enrichment over input
6,B6,0.603 fold enrichment over input
7,B7,0.455 fold enrichment over input
8,B8,0.438 fold enrichment over input
9,B9,0.517 fold enrichment over input
10,B10,0.569 fold enrichment over input
11,B11,0.486 fold enrichment over input
12,B12,0.533 fold enrichment over input
13,B13,0.534 fold enrichment over input
14,B14,0.394 fold enrichment over input
15,B15,0.492 fold enrichment over input
16,B16,3.09 fold enrichment over input
17,B17,0.555 fold enrichment over input
18,B18,0.464 fold enrichment over input
19,B19,0.483 fold enrichment over input

# Target: AGO2 A367P (Homo sapiens, UniProt Q9UKV8 1-859, A367P;S387D;S824A;S828D;S831D;S834A)
# Sequence (Q9UKV8 whole entry A367P/S387D/S824A/S828D/S831D/S834A): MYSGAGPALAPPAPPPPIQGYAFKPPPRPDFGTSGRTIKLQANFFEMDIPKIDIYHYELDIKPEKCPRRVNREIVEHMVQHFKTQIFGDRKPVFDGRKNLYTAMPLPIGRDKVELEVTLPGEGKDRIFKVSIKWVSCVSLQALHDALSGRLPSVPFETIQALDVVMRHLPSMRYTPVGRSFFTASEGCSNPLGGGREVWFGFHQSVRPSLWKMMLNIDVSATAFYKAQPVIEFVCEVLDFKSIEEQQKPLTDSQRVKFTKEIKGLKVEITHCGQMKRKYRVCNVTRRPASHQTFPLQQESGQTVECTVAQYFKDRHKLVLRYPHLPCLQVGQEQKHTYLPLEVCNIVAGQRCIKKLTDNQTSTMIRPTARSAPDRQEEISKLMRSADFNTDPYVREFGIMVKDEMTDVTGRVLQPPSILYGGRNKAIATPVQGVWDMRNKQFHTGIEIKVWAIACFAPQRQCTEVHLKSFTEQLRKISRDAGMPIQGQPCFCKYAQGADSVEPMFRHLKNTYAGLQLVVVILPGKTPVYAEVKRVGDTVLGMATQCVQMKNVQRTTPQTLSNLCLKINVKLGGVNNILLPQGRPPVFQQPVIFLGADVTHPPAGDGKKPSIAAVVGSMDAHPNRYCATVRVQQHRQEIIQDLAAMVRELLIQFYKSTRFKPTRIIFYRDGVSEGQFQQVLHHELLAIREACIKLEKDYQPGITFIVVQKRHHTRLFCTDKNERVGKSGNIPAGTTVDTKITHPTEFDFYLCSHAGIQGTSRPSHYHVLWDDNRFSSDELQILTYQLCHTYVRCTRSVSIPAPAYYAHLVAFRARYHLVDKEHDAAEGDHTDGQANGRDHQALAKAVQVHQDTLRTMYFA
# Assay: as above
# Conditions: protein: recombinant; tags: His6 (N-terminal, pFastBac HTA)
# In short: as §1
row,Binder,binding signal
1,B1,0.233 fold enrichment over input
2,B2,0.192 fold enrichment over input
3,B3,0.475 fold enrichment over input
4,B4,6.04 fold enrichment over input
5,B5,0.794 fold enrichment over input
6,B6,0.333 fold enrichment over input
7,B7,0.21 fold enrichment over input
8,B8,0.18 fold enrichment over input
9,B9,0.259 fold enrichment over input
10,B10,0.399 fold enrichment over input
11,B11,0.222 fold enrichment over input
12,B12,0.232 fold enrichment over input
13,B13,0.209 fold enrichment over input
14,B14,0.169 fold enrichment over input
15,B15,0.247 fold enrichment over input
16,B16,4.35 fold enrichment over input
17,B17,0.217 fold enrichment over input
18,B18,0.227 fold enrichment over input
19,B19,0.182 fold enrichment over input

# Target: AGO2 T357M (Homo sapiens, UniProt Q9UKV8 1-859, T357M;S387D;S824A;S828D;S831D;S834A)
# Sequence (Q9UKV8 whole entry T357M/S387D/S824A/S828D/S831D/S834A): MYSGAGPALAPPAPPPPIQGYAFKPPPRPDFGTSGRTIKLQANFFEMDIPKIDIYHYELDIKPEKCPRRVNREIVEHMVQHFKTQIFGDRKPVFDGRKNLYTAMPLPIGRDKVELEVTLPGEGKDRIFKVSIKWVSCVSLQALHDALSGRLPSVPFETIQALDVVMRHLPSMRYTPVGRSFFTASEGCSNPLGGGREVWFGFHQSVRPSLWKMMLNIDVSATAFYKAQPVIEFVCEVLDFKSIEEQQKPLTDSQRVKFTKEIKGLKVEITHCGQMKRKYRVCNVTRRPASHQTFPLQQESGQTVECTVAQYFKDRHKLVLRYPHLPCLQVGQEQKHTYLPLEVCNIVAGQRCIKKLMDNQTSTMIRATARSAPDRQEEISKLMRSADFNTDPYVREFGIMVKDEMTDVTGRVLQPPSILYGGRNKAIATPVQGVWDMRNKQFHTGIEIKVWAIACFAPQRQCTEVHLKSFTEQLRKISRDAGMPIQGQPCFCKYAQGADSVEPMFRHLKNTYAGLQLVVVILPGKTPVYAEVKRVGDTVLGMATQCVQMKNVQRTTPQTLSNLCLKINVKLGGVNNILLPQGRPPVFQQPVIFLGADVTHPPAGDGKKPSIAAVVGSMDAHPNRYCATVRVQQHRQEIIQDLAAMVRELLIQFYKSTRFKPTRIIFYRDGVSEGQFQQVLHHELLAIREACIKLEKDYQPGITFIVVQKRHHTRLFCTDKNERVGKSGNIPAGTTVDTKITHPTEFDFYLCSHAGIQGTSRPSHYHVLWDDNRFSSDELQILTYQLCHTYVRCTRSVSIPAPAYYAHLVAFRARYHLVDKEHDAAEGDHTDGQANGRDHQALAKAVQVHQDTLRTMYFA
# Assay: as above
# Conditions: protein: recombinant; tags: His6 (N-terminal, pFastBac HTA)
# In short: as §1
row,Binder,binding signal
1,B1,0.741 fold enrichment over input
2,B2,0.624 fold enrichment over input
3,B3,0.721 fold enrichment over input
4,B4,1.16 fold enrichment over input
5,B5,0.868 fold enrichment over input
6,B6,0.66 fold enrichment over input
7,B7,0.634 fold enrichment over input
8,B8,0.745 fold enrichment over input
9,B9,0.517 fold enrichment over input
10,B10,0.646 fold enrichment over input
11,B11,0.585 fold enrichment over input
12,B12,0.687 fold enrichment over input
13,B13,0.598 fold enrichment over input
14,B14,0.539 fold enrichment over input
15,B15,0.607 fold enrichment over input
16,B16,0.905 fold enrichment over input
17,B17,0.801 fold enrichment over input
18,B18,0.677 fold enrichment over input
19,B19,0.67 fold enrichment over input

# Target: AGO2 F182del (Homo sapiens, UniProt Q9UKV8 1-859, S387D;S824A;S828D;S831D;S834A;del182-182)
# Sequence (Q9UKV8 other isoform, or with tags, fused parts or gaps S387D;S824A;S828D;S831D;S834A;del182-182): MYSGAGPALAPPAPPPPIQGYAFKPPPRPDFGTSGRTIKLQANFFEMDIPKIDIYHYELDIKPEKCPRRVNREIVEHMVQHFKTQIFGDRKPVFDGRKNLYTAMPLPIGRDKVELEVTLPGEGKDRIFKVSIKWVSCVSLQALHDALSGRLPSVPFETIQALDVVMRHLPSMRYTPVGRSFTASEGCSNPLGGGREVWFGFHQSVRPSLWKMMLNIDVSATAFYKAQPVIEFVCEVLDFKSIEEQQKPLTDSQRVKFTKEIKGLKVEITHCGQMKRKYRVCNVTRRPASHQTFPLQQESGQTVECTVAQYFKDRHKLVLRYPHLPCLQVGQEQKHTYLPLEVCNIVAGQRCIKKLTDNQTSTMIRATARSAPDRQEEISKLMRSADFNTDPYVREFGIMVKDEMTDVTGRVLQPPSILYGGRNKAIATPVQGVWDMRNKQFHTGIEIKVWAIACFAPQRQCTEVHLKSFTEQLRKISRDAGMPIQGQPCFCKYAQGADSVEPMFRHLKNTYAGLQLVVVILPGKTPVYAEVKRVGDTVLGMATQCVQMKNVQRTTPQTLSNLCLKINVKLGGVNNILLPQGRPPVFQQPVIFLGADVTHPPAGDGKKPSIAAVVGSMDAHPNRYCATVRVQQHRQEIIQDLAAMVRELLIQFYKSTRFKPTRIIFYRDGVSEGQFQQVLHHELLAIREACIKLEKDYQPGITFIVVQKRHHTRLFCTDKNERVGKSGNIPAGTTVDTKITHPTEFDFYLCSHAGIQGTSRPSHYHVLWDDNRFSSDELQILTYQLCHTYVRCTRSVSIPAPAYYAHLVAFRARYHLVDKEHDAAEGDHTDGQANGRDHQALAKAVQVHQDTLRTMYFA
# Assay: as above
# Conditions: protein: recombinant; tags: His6 (N-terminal, pFastBac HTA)
# In short: as §1
row,Binder,binding signal
1,B1,0.304 fold enrichment over input
2,B3,1.89 fold enrichment over input
3,B4,8.59 fold enrichment over input
4,B5,2.4 fold enrichment over input
5,B6,0.976 fold enrichment over input
6,B7,0.203 fold enrichment over input
7,B9,0.82 fold enrichment over input
8,B10,0.57 fold enrichment over input
9,B11,0.387 fold enrichment over input
10,B12,0.326 fold enrichment over input
11,B13,0.359 fold enrichment over input
12,B14,0.149 fold enrichment over input
13,B15,0.21 fold enrichment over input
14,B16,7.66 fold enrichment over input
15,B18,0.158 fold enrichment over input
